From PubChem
3CLpro inhibitor – SARS-CoV 3CLpro protease inhibition; hit rate 0.14% among 290,000; P0C6X7; recombinant SARS-CoV 3CLpro, quenched FRET peptide cleavage; inhibition, % at 6 µM; AID 1706; in the data active = inhibition above about 12%
PrPC TRFRET – inhibitors of human cell surface prion protein PrPC. TR-FRET read-out. inhibition, % at 13.8 µM. hit rate 0.43% among 370,000. AID 720596; in the data active = inhibition above about 24%; note: 0% = median of the test wells and 100% = reference compound wells
BJeLR lethal – kills HRASV12-expressing BJeLR cells. inhibition, % (test concentration not listed). AID 1554. hit rate 0.17% among 300,000. BJeLR (HRASV12) viability, CellTiter-Glo ATP luminescence, 48 h; in the data active = inhibition above about 50%
VHR inh abs – inhibitors of human VHR1 phosphatase (DUSP3). P51452. AID 1654. inhibition, % at 13.3 µM. hit rate 0.52% among 290,000. recombinant VHR phosphatase, pNPP absorbance; in the data active = inhibition above about 50%
PrPC TRFRET cf – cell surface PrPC inhibition, TR-FRET confirmation. shares compounds with PrPC TRFRET. AID 743200. hit rate 65% among 1,500. cell surface PrPC level. inhibition, % at 13.8 µM; in the data active = inhibition above about 25%
LD9 tox – counter-screen for PrPc inhibitors: cytotoxicity in LD9 cells | AID 743201 | shares compounds with PrPC TRFRET | hit rate 29% among 1,500 | inhibition, % at 13.8 µM | luminescence viability; in the data active = inhibition above about 9.5%
* = called active by the depositor; · = no result given. In the library only some 1.1% were active in any assay of this set; here they are far more common.

SMILES	3CLpro inhibitor	PrPC TRFRET	BJeLR lethal	VHR inh abs	PrPC TRFRET cf	LD9 tox
CCN(CC)c1ncnc2ccc(Br)cc12	-1	39*	-16	48	41*	-4
O=c1/c(=C\c2cccnc2)sc2nc3ccccc3n12	-2	·	2	4	·	·
CCOC(=O)c1sc(Nc2nc3c(OC)cccc3s2)cc1C	2	40*	-11	-10	48*	-7
BrC(=C\c1ccccc1)/C=N/n1cnnc1	2	34*	19	3	4	37*
CC(Sc1ncnc2ccccc12)C(=O)Nc1ccc2c(c1)OCO2 (stereo unspecified)	-3	29*	-1	38	37*	1
O=C(Nc1ccc(N2CCOCC2)cc1)c1ccc2nc(-c3ccco3)c(-c3ccco3)nc2c1	0	-10	-1	7	·	·
CCSc1nnc2ccc(-c3ccc(C)cc3)nn12	-2	42*	-2	14	-12	-8
CCOc1ccc(C(=O)Nc2nnc(S(=O)(=O)Nc3ccccc3C)s2)cc1	1	-1	5	10	·	·
O=[N+]([O-])c1ccccc1/C=C\C=N\N1CCN(c2ccccc2)CC1	8	4	1	19	·	·
Cc1ccc(N2C(=O)c3ccccc3C2Nc2ccccc2F)nc1 (stereo unspecified)	1	8	-9	17	·	·
Cc1[nH]c2ccccc2c1CC(=O)Nc1ccc(Nc2cccnc2)c(-c2ccc(Oc3ccccc3)cc2)c1	·	-1	·	·	·	·
CC(=O)C(Cc1ccccc1)NC(=O)COC(=O)CCN1C(=O)C2CC=CCC2C1=O (stereo unspecified)	·	-4	5	·	·	·
COc1ccc(S(=O)(=O)N2CCCCC2c2cc(C(=O)Nc3ccc4c(c3)OCO4)no2)cc1 (stereo unspecified)	·	28*	·	·	18	-3
N#Cc1cccc(NC(=O)c2cc(C3CCCCN3S(=O)(=O)c3ccccc3)on2)c1 (stereo unspecified)	·	26*	·	·	17	-2
O=C(O)c1ccc(C=NNC(=O)c2cc(-c3ccc(Cl)cc3)n[nH]2)cc1	·	2	·	·	·	·
O=C(NC1CCC1)c1ccc(C#Cc2cccc(F)c2)nc1	·	-4	·	·	·	·
COc1ccc(S(=O)(=O)N2CCCCC2)cc1NC(=O)c1cccc(S(=O)(=O)N2CC(C)OC(C)C2)c1 (stereo unspecified)	·	-1	·	·	·	·
CC(C)(C)n1c(O)c(C=Nc2ccc3c(c2)CCC3)c(=O)[nH]c1=O	5	29*	10	-18	3	-4
O=C1C2C(c3ccccc3)C=CC(c3ccccc3)C2C(=O)N1c1ccncc1 (stereo unspecified)	1	-1	3	33	·	·
O=C(NN=Cc1ccc(O)cc1)c1cc(-c2ccc(Cl)cc2)n[nH]1	·	26*	·	·	32*	4
O=C1CCC(C(=O)OCC(=O)Nc2ccc(SC(F)F)cc2)=NN1	·	3	·	·	·	·
C#CCN(C[C@H]1[C@H](OC(=O)NCc2ccccc2F)[C@H](OC(=O)NCc2ccccc2F)C[C@H]2C(=O)N(c3ccccc3)C(=O)[C@@H]12)S(=O)(=O)c1ccc(C)cc1	·	4	·	·	·	·
O=C(NNc1ccccc1)OCc1ccccc1	·	25*	·	·	18	-7
CC(=O)NC(c1ccc2ccccc2c1)c1ccc2cccnc2c1O (stereo unspecified)	-3	38*	35	6	25*	31*
CN(C(=O)CSc1cc(C(=O)c2nccn2C)c2ccccc2n1)c1ccccc1	-1	89*	2	17	74*	8
SMILES	3CLpro inhibitor	PrPC TRFRET	BJeLR lethal	VHR inh abs	PrPC TRFRET cf	LD9 tox
O=C(CSc1cccc2cccc(Cl)c12)NC1=NCCS1	3	29*	9	6	45*	-4
CNc1c2cccc(C)c2nc2c(C(=O)NCCN(C)C)cccc12	·	29*	·	·	62*	59*
Cc1sc2ncnc(Sc3ccccc3C(=O)O)c2c1C	2	94*	-10	-13	121*	-1
COc1ccc(-c2cc(C(=O)NN=C/C(C)=C/c3ccccc3)[nH]n2)cc1	·	25*	·	·	20	-2
N#CCc1c(C#N)c(N)nc(N2CCN(S(=O)(=O)c3ccccc3F)CC2)c1C#N	0	31*	-7	21	11	16*
O=C(NC1CCCCCCC1)c1cc(COc2ccc3ncccc3c2)on1	3	28*	23	14	19	18*
COc1cccc(N2CC(O)=C(c3nc4ccccc4s3)C2=N)c1	5	92*	6	8	88*	8
COc1ccc(C(N)c2csc(Nc3ncccn3)n2)cc1 (stereo unspecified)	·	36*	·	·	18	-6
COc1cc(Cl)ccc1OC1(C)CCN(Cc2ccc(SC)cc2)C1 (stereo unspecified)	·	-9	·	·	·	·
Cc1ccc(-n2[nH]c(C)c(C=Nc3ccc4[nH]c(=O)[nH]c4c3)c2=O)cc1	-1	-6	26	2	·	·
O=C(NCc1ccc2c(c1)OCO2)c1cccc(C(=O)NCc2ccc3c(c2)OCO3)c1	5	7	2	5	·	·
Cc1cc(-c2ccccc2)n2ncnc2n1	1	28*	-4	13	-3	-7
COc1ccc(N(CC(=O)NCc2cccs2)S(=O)(=O)c2ccc(C(C)=O)cc2)cc1	·	-4	·	·	·	·
O=C(CSC1=NS(=O)(=O)c2cc(F)ccc2N1)NCc1ccccc1Cl	·	2	3	·	·	·
Cc1cc(C)nc(NS(=O)(=O)c2ccc(NC(=O)CSc3nc(-c4ccccc4)c(C#N)c(=O)[nH]3)cc2)n1	-1	50*	-2	28	72*	-2
CCc1cc2c(=O)c(-c3ccc4c(c3)OCO4)coc2c(CN(C)C)c1O	2	86*	-2	·	95*	-5
CCOC(=O)N1CCN(C(=O)C[C@H]2C[C@@]3(C(=O)OC)C(=C[C@H](C4CCCC4)O[C@@H]3C)N(Cc3cccc4ccccc34)C2=O)CC1	·	10	·	·	·	·
Cc1csc(NC(=O)CSc2sc3c(O)cc(=O)[nH]c3c2C#N)n1	-2	26*	-3	23	4	2
O=C(NC1CCCCC1)C1CCN(C(=O)NCc2ccccc2)CC1	-2	-5	-6	21	·	·
O=S(=O)(c1cccc2ccccc12)N1CCC2CC1c1cc(Cl)ccc12 (stereo unspecified)	·	-6	·	·	·	·
Cc1nn(-c2ccccc2)c(Cl)c1C1C(C#N)=C(N)Oc2c1c(=O)oc1ccccc21 (stereo unspecified)	0	36*	3	14	10	3
Cc1ccc(C(=O)Nc2cccc(C(=O)NCc3ccco3)c2)cc1	2	39*	3	-12	22	17*
Cc1cccc(OCC(=O)Nc2nccs2)c1C	5	2	-3	11	·	·
O=C(C1=C(O)C(=O)N(CCN2CCOCC2)C1c1cccc(F)c1)c1cc2ccccc2o1 (stereo unspecified)	7	42*	-7	-9	70*	-4
CCCCc1nc(SCC(=O)N2CCOCC2)c2c(=O)n(C)c(=O)n(C)c2n1	2	8	-1	15	·	·
